Inconclusive results are not listed. Calls of active or inactive are those of the source. Calls follow the shape of the dose curve; as a rule, active = well fitted curve in either direction with a large enough effect (not every such curve was filed as active); inconclusive = small, poorly fitted or top-dose-only effect, or another doubt; inactive = flat fitted curve, though single readings scatter.
% is scaled to controls: 0 for no effect and ±100 for the full control effect.

The nature of this assay: AP1 Signaling Pathway (AID 357). The conditions noted are these: ME-180 (cervical carcinoma) AP-1-bla reporter, EGF-induced, beta-lactamase ratio, 5 h; at 7.69 µM (top of the series) unless noted. In short, it runs like this: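 Read-out was the 460nm/530nm emission ratio (excitation 405nm) after CCF4 loading for 2.5 hours at room temperature. Cells carried an AP-1-driven beta-lactamase reporter, were stimulated with EC50 EGF plus compound for 5 hours, and AC50 values came from titrations.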
Regarding `O=C(O)C[C@H](Cc1ccc2c(c1)OCO2)C(=O)O`, the activity change, negative = inhibition was 2.2% (inactive).
`CC(=O)OCC(=O)[C@]12OC(C)(C)O[C@@H]1C[C@H]1[C@H]3CC=C4C[C@@H](O)CC[C@]4(C)[C@H]3CC[C@]12C`: the activity change, negative = inhibition is 8.77% (inactive).
To `N[C@@H](CSCc1ccccc1)C(=O)O` belongs 14.5% (inactive); to `CN(C)[C@H]1C(=O)C(C(=O)NCN2CCCC2)=C(O)[C@]2(O)C(=O)C3=C(O)c4c(O)cccc4[C@](C)(O)[C@H]3C[C@H]12`, -4.67% (inactive).
The value for `CN(C)c1ccc(-c2cc(NCc3ccccc3)ncn2)cc1` was -19.2% (inactive); that for `COc1ccccc1-c1nc(NCc2ccccc2)c2ccccc2n1` was 24% (inactive).
Turning to `C[C@]12CC[C@H]3c4ccc(O)cc4CC[C@@H]3[C@H]1CC[C@@H]2OC(=O)CCC1CCCC1`, the activity change, negative = inhibition was -8.48% (inactive).
To `Nc1nc2c(ncn2[C@@H]2C=C[C@@H](CO)C2)c(=O)[nH]1` belongs 2.92% (inactive); to `CN(N=O)c1ccc(/C=C\c2ccnc3ccccc23)cc1`, -0.154% (inactive); to `COc1cccc(Cn2c(=O)c(C)nc3cnc(Oc4cccc(Cl)c4)nc32)c1`, -22.3% (inactive).
Take `Cc1nc2cnc(OCc3ccccc3)nc2n(Cc2ccc(F)cc2)c1=O`: the activity change, negative = inhibition is -22.4% (inactive).
The value for `NS(=O)(=O)c1cc(C(=O)O)c(O)c2ccccc12` was 15.8% (inactive); that for `CN(C)Cc1ccccc1-c1ccc2ncnc(NC3CCNCC3)c2c1` was 20.2% (inactive); that for `COc1ccc(-n2c(=O)c(C)nc3cnc(Oc4cccc(Cl)c4)nc32)cc1` was -20.7% (inactive).
Consider `CSc1nc(C)cc(Nc2ccc(O)c(CN3CCOCC3)c2)n1`, for which the activity change, negative = inhibition was -11.8% (inactive).
To `O=C(O)[C@@H](S)[C@H](S)C(=O)O` belongs 8.2% (inactive).
Take `CNc1ncncc1-c1ccc(C(=O)N(C)C)cc1`: the activity change, negative = inhibition is -7.23% (inactive).
The value for `O=C(O)c1cc(N=Nc2ccc([N+](=O)[O-])cc2)ccc1O` was -28% (inactive); that for `Cc1c(C)c(C)c(CC2(C)CSC2)c(CC2(C)CSC2)c1C` was 10.3% (inactive).
To `CC(C)(C)NC[C@@H](O)c1ccc(O)c(CO)n1` belongs -2.07% (inactive).
Turning to `CC(C)Cn1cnc2c(Sc3c([N+](=O)[O-])ncn3C)nc(N)nc21`, the activity change, negative = inhibition was -3.59% (inactive).
To `C/C(=N\O)c1cccc[n+]1Cc1ccccc1` belongs -1.8% (inactive).
To `NS(=O)(=O)c1cc2c(cc1Cl)N[C@H](Cc1ccccc1)NS2(=O)=O` belongs -4.23% (inactive); to `NC(=O)[C@@H]1CCCN1Cc1ccc2c(c1)OCO2`, -6.11% (inactive).

The values are drawn from PubChem BioAssay (NCATS).
